# Source: PubChem BioAssay (EPA / NIEHS)
# The source made the active and inactive calls. How the source made its calls: active means hit-call score of the fitted dose curve at least 0.9, where 1 is the maximum; inactive means score below 0.9.
# Experiment: BSK_KF3CT_SRB: Viability Assessment in the BioMAP Diversity Plus: KF3CT Assay (AID 2283069);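 further: fitted for both signal gain and loss against DMSO baseline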
# Conditions: primary human keratinocytes with fibroblasts
# Description: BSK_KF3CT is a cell-based, multiplexed-readout assay that uses keratinocytes and foreskin fibroblasts, a human skin primary cell co-culture, with measurements taken at 24 hours after chemical dosing in a 96-well plate.BSK_KF3CT_SRB is an assay component measured in the BSK_KF3CT assay. It measures 0.1% sulforhodamine related to cell death using Sulforhodamine staining technology.Data from the assay component BSK_KF3CT_SRB was analyzed into 1 assay endpoint. This assay endpoint, BSK_KF3CT_SRB, was analyzed with bidirectional fitting relative to DMSO as the negative control and baseline of activity. Using a type of viability reporter, gain or loss-of-signal activity can be used to understand changes in the signaling. Furthermore, this assay endpoint can be referred to as a primary readout, because this assay has produced multiple assay endpoints where this one serves a signaling function. To generalize the intended target to other relatable targets, this assay endpoint is annotated to the cell morphology intended target family, where the subfamily is cell conformation.
# The levels of cell surface (or secreted, indicated by the prefix "s") biomarker endpoints were measured by ELISA. Overt cytotoxicity to cells in confluent adherent cultures (all systems other than the BT system) was assessed by measuring total protein levels using sulforhodamine B (SRB) staining in parallel cultures at the time of biomarker measurements, indicated as SRB endpoints. For proliferation assays for adherent cell types, individual cell types are cultured at sub-confluence and relative cell numbers quantified by SRB staining at time points optimized for each system (48 h: 3C and CASM3C systems; 72 h: BT and HDF3CGF systems; 96 h: SAg system). SRB was performed by staining cells with 0.1% SRB after fixation with 10% TCA and reading wells at 560 nm.Viability and proliferation of PBMC (T cells) was quantified by Alamar Blue reduction for the SAg and BT systems. For PBMC viability (referred to as PBMC Cytotoxicity within the assay endpoint names), cells were plated (75,000/well in a 96-well plate) and then chemical samples added for 1 h before addition of activators, SEB and TSST-1 (20 ng/mL final concentration each). Cells were incubated for 90 h. Then, Alamar Blue (20 uL/well) (Invitrogen, Cat DAL1100) was added for 6 h, and the plates were read with a fluorescence microplate reader at 546/580 nm (excitation/emission). For PBMC proliferation, cells were plated and activated as above but incubated for only 16 h prior to addition of Alamar Blue. Plates were read after 6 h.
Compound,AC50,outcome
O=C1OC2(c3cc(Br)c(O)c(Br)c3Oc3c2cc(Br)c(O)c3Br)c2c(Cl)c(Cl)c(Cl)c(Cl)c21,4.07 µM (active),
NCCNCCN,,inactive
Cc1ccc(O)c(C(C)(C)C)c1,35.2 µM (active),
O=C(O)c1cn(C2CC2)c2cc(N3CCNCC3)c(F)cc2c1=O,,inactive
CN(CCOc1ccc(CC2SC(=O)NC2=O)cc1)c1ccccn1 (stereo not given),,inactive
O=[N+]([O-])c1cc(C(F)(F)F)ccc1Cl,,inactive
C=C[Si](OCC)(OCC)OCC,,inactive
CC(=O)Nc1ccccc1O,,inactive
CC1COc2ccccc2N1C(=O)C(Cl)Cl (stereo not given),,inactive
CCCCC(CC)COCCC#N (stereo not given),,inactive
Nc1cc([N+](=O)[O-])ccc1Cl,,inactive
Cc1ccc(Nc2ccc(O)c3c2C(=O)c2ccccc2C3=O)cc1,,inactive
CCCCC/C=C/C=C/C=O,32.6 µM (active),
O=C(O)c1cn(-c2ccc(F)cc2)c2cc(N3CCNCC3)c(F)cc2c1=O,,inactive
C=C(C)C(=O)O[C@H]1C[C@@H]2CC[C@@]1(C)C2(C)C,14.6 µM (active),
CC1CCC(C(C)CS)CC1S (stereo not given),13.8 µM (active),
O=C(O)C[C@H](O)C[C@H](O)/C=C/c1c(C2CC2)nc2ccccc2c1-c1ccc(F)cc1,,inactive
CCn1c2ccccc2c2cc(N)ccc21,,inactive
CCCCCCCCC=O,,inactive
CCCCCCCCCCCCCCCCCC(=O)OCC(CC)CCCC (stereo not given),,inactive

Compound,AC50,outcome
Cc1ccc2n[nH]nc2c1,,inactive
COc1cc(C=O)ccc1OC(=O)C(C)C,,inactive
OC[C@H]1O[C@H](O[C@]2(CCl)O[C@H](CCl)[C@@H](O)[C@@H]2O)[C@H](O)[C@@H](O)[C@H]1Cl,,inactive
O=P(c1ccccc1)(c1ccccc1)c1ccccc1,,inactive
CC[Si](OC(C)=O)(OC(C)=O)OC(C)=O,,inactive
CCCCC(CC)COC(=O)/C=C\C(=O)OCC(CC)CCCC (stereo not given),,inactive
c1ccc2c(c1)c1cccc3ccc4cccc2c4c31,,inactive
CC(C)Oc1ccccc1O,,inactive
CCC(=O)OCc1ccccc1,,inactive
C[C@H]1C[C@@H]2[C@H]([C@@H](O)C[C@@]3(C)[C@H]2CC[C@]3(O)C(=O)CO)[C@@]2(C)C=CC(=O)C=C12,,inactive
O=C=NC1CCC(CC2CCC(N=C=O)CC2)CC1 (stereo not given),,inactive
OC1OC[C@@H](O)[C@H](O)[C@H]1O (stereo not given in full),,inactive
C=CCOC(=O)CCC1CCCCC1,,inactive
Cc1cc(C2(c3cc(C)c(O)cc3C)OS(=O)(=O)c3ccccc32)c(C)cc1O,,inactive
CC(=O)[C@H]1CC[C@H]2[C@@H]3CC=C4C[C@@H](O)CC[C@]4(C)[C@H]3CC[C@]12C,,inactive
CNC[C@H](O)c1cccc(O)c1,,inactive
CC(=O)OCCC(C)CC(C)(C)C (stereo not given),,inactive
O=C1CCCCCCCCCCCCCCO1,,inactive
CCCCCCCCCC=O,,inactive
BrC1CCC(Br)C(Br)CCC(Br)C(Br)CCC1Br (stereo not given),,inactive
